This is an account of results in the supplement of paper PMC10981050.

Values joined by “and” are separate entries in the source; they are usually repeats but may differ in a detail not shown here. Equal values may be shown once. Where a name gives a salt, the structure may show the parent alone.

Assay in all cases: cell viability relative to vehicle control; higher = less cytotoxic
Holding throughout (conditions): 10 µM

Assay [1] has as its system K562. The gist of the method:
(§1)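 CRISPR-edited mutant clones and isogenic wild-type clones from four leukaemia lines were screened against Selleck bioactive, kinase and epigenetic probe libraries, with identity-inconsistent compounds excluded. Each compound was acoustically dispensed at a single 10 µM dose into 384-well plates holding 2000 cells in 50 µL medium per well. After 48 h the supernatant was removed and CellTiter-Glo luminescence was read. Viability was expressed as percent of the on-plate vehicle control and analysed in Genedata Screener.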

For assay [2], the system named is MARIMO. The gist of the method:
as §1

Assay [3] relates to MOLM14. In short, it runs like this: as §1
For assay [4], the system named is OCI-AML2. In short, it runs like this: as §1

The cell viability is a read-out of living cells in per cent, often relative to untreated cells. With `CN[C@H]1CC[C@@H](c2ccc(Cl)c(Cl)c2)c2ccccc21` [Sertraline HCl], the cell viability in assay [1] (SRSF2 genotype: SRSF2 P95H/wt) is 30.3% and 54.2%; in assay [1] (SRSF2 genotype: SRSF2 wt/wt), 52.8%; in assay [2] (SRSF2 genotype: SRSF2 P95H/wt), 41.7%; in assay [2] (SRSF2 genotype: SRSF2 wt/wt), 48%; in assay [3] (SRSF2 genotype: SRSF2 P95H/wt), 32.7%; in assay [3] (SRSF2 genotype: SRSF2 wt/wt), 42.9%. In addition, the cell viability in assay [4] (SRSF2 genotype: P95H/wt) was 26.2%; in assay [4] (SRSF2 genotype: wt/wt), 37.5%.

As for `CCOCC(O)COc1ccc(NC(=O)CC[S+](C)C)cc1` (stereo not drawn) [Suplatast tosylate], the cell viability in assay [1] (SRSF2 genotype: SRSF2 P95H/wt) was 100%; in assay [1] (SRSF2 genotype: SRSF2 wt/wt) it was 103%; in assay [2] (SRSF2 genotype: SRSF2 P95H/wt), 97.7%; in assay [2] (SRSF2 genotype: SRSF2 wt/wt) it was 109%; in assay [3] (SRSF2 genotype: SRSF2 P95H/wt), 105%; in assay [3] (SRSF2 genotype: SRSF2 wt/wt), 105%. Further, the values for the cell viability in assay [4] (SRSF2 genotype: P95H/wt) and in assay [4] (SRSF2 genotype: wt/wt) were 97.7% and 110%, respectively.

Turning to `OC[C@H]1O[C@H](OC[C@H]2O[C@H](O[C@]3(CO)O[C@H](CO)[C@@H](O)[C@@H]3O)[C@H](O)[C@@H](O)[C@@H]2O)[C@H](O)[C@@H](O)[C@H]1O` [D-(+)-Raffinose pentahydrate], the cell viability in assay [1] (SRSF2 genotype: SRSF2 P95H/wt) is 114% and 103%; in assay [1] (SRSF2 genotype: SRSF2 wt/wt) it was 118%; in assay [2] (SRSF2 genotype: SRSF2 P95H/wt) it was 104%; in assay [2] (SRSF2 genotype: SRSF2 wt/wt), 103%; in assay [3] (SRSF2 genotype: SRSF2 P95H/wt), 112%; in assay [3] (SRSF2 genotype: SRSF2 wt/wt), 113%. Moreover, the results for the cell viability in assay [4] (SRSF2 genotype: P95H/wt) and in assay [4] (SRSF2 genotype: wt/wt) were 104% and 103%, respectively.

Turning to `C=CC(=O)Nc1cccc(Nc2nc(Nc3ccc(OCCOC)cc3)ncc2F)c1`, the cell viability in assay [1] (SRSF2 genotype: SRSF2 P95H/wt) is 66.8% and 79.5%; in assay [1] (SRSF2 genotype: SRSF2 wt/wt), 73.4%; in assay [2] (SRSF2 genotype: SRSF2 P95H/wt), 62.1%; in assay [2] (SRSF2 genotype: SRSF2 wt/wt), 60.4%; in assay [3] (SRSF2 genotype: SRSF2 P95H/wt), 9.43%; in assay [3] (SRSF2 genotype: SRSF2 wt/wt), 6.93%. In addition, the cell viability was determined as 28.2% in assay [4] (SRSF2 genotype: P95H/wt) and 31.8% in assay [4] (SRSF2 genotype: wt/wt).

With `CS(=O)(=O)CCNCc1ccc(-c2ccc3ncnc(Nc4ccc(OCc5cccc(F)c5)c(Cl)c4)c3c2)o1`, the cell viability was 54.6% and 37% in assay [1] (SRSF2 genotype: SRSF2 P95H/wt); 56.7% in assay [1] (SRSF2 genotype: SRSF2 wt/wt); 88.7% in assay [2] (SRSF2 genotype: SRSF2 P95H/wt); 90.3% in assay [2] (SRSF2 genotype: SRSF2 wt/wt); 86.2% in assay [3] (SRSF2 genotype: SRSF2 P95H/wt); 60.6% in assay [3] (SRSF2 genotype: SRSF2 wt/wt). For the same molecule, the cell viability was 65% in assay [4] (SRSF2 genotype: P95H/wt) and 59.5% in assay [4] (SRSF2 genotype: wt/wt).

`CN1Cc2c(ccc3c2OCO3)[C@@]2(C)[C@@H](O)Cc3cc4c(cc3[C@@H]12)OCO4` [Corynoline]: the cell viability in assay [1] (SRSF2 genotype: SRSF2 P95H/wt) is 18.7% and 28.5%; in assay [1] (SRSF2 genotype: SRSF2 wt/wt), 24.2%; in assay [2] (SRSF2 genotype: SRSF2 P95H/wt) it was 8.07%; in assay [2] (SRSF2 genotype: SRSF2 wt/wt), 9.1%; in assay [3] (SRSF2 genotype: SRSF2 P95H/wt) it was 8.94%; in assay [3] (SRSF2 genotype: SRSF2 wt/wt), 3.23%. Also, the cell viability in assay [4] (SRSF2 genotype: P95H/wt) worked out at 5.69%; in assay [4] (SRSF2 genotype: wt/wt), 13%.

Regarding `C[C@@]12C[C@@]3(O)O[C@@H](O1)[C@]1(COC(=O)c4ccccc4)[C@H]3C[C@@]12O[C@@H]1O[C@H](CO)[C@@H](O)[C@H](O)[C@H]1O` [Paeoniflorin], the cell viability is 100% and 109% in assay [1] (SRSF2 genotype: SRSF2 P95H/wt); 102% in assay [1] (SRSF2 genotype: SRSF2 wt/wt); 101% in assay [2] (SRSF2 genotype: SRSF2 P95H/wt); 101% in assay [2] (SRSF2 genotype: SRSF2 wt/wt); 107% in assay [3] (SRSF2 genotype: SRSF2 P95H/wt); 111% in assay [3] (SRSF2 genotype: SRSF2 wt/wt). The results for the cell viability in assay [4] (SRSF2 genotype: P95H/wt) and in assay [4] (SRSF2 genotype: wt/wt) were 112% and 97.3%, respectively.

`CC1(C)S[C@@H]2[C@H](NC(=O)[C@H](N)c3ccc(O)cc3)C(=O)N2[C@H]1C(=O)O` [Amoxicillin (Amoxycillin)]: the cell viability is 97.3% and 90.7% in assay [1] (SRSF2 genotype: SRSF2 P95H/wt); 91.7% in assay [1] (SRSF2 genotype: SRSF2 wt/wt); 91.2% in assay [2] (SRSF2 genotype: SRSF2 P95H/wt); 98.5% in assay [2] (SRSF2 genotype: SRSF2 wt/wt); 99.7% in assay [3] (SRSF2 genotype: SRSF2 P95H/wt); 100% in assay [3] (SRSF2 genotype: SRSF2 wt/wt). Also, the cell viability in assay [4] (SRSF2 genotype: P95H/wt) was determined as 92.4%; in assay [4] (SRSF2 genotype: wt/wt) it was 105%.

`CC(=O)N1CCN(c2ccc(NC(=O)Cc3cnc(-c4ccnc(F)c4)c(C)c3)nc2)CC1`: the cell viability was 88.7% and 84.8% in assay [1] (SRSF2 genotype: SRSF2 P95H/wt); 82.3% in assay [1] (SRSF2 genotype: SRSF2 wt/wt); 85.7% in assay [2] (SRSF2 genotype: SRSF2 P95H/wt); 97.8% in assay [2] (SRSF2 genotype: SRSF2 wt/wt); 80.4% in assay [3] (SRSF2 genotype: SRSF2 P95H/wt); 86.7% in assay [3] (SRSF2 genotype: SRSF2 wt/wt). Also, the cell viability in assay [4] (SRSF2 genotype: P95H/wt) came to 91.1%; in assay [4] (SRSF2 genotype: wt/wt) it was 94.6%.

In the case of `CC1(C)CCC2(C(=O)O)CCC3=C(CCC4C3(C)CCC3C4(C)CC(O)C(O)C3(C)C(=O)O)C2C1` (stereo not drawn) [Polygalic acid], the cell viability in assay [1] (SRSF2 genotype: SRSF2 P95H/wt) is 86.1% and 86.3%; in assay [1] (SRSF2 genotype: SRSF2 wt/wt) it was 82%; in assay [2] (SRSF2 genotype: SRSF2 P95H/wt), 89.8%; in assay [2] (SRSF2 genotype: SRSF2 wt/wt) it was 92%; in assay [3] (SRSF2 genotype: SRSF2 P95H/wt), 87.7%; in assay [3] (SRSF2 genotype: SRSF2 wt/wt), 87.9%. Further, the cell viability in assay [4] (SRSF2 genotype: P95H/wt) is 83.1%; in assay [4] (SRSF2 genotype: wt/wt), 95.3%.

Take `O=c1cc(-c2ccc(O)cc2)oc2cc(O)cc(O)c12` [Apigenin]: the cell viability in assay [1] (SRSF2 genotype: SRSF2 P95H/wt) is 102% and 96.4%; in assay [1] (SRSF2 genotype: SRSF2 wt/wt), 96%; in assay [2] (SRSF2 genotype: SRSF2 P95H/wt), 85.9%; in assay [2] (SRSF2 genotype: SRSF2 wt/wt), 99.8%; in assay [3] (SRSF2 genotype: SRSF2 P95H/wt), 55.4%; in assay [3] (SRSF2 genotype: SRSF2 wt/wt), 57.5%. Also, the cell viability in assay [4] (SRSF2 genotype: P95H/wt) was found to be 67.9%; in assay [4] (SRSF2 genotype: wt/wt) it was 63.6%.
